Measured values reported in PubChem BioAssay AID2073 (Sanford-Burnham Center for Chemical Genomics, 2009).
Screen size: about 290,000 compounds; about 570 (0.2%) were called active. Roughly 1% stayed inconclusive and do not appear here. This is one part of a sample in which actives are shown more often than they occur. No stated cut-off is given here; in the data, active means inhibition mostly above about 51% (no sharp cut-off); inconclusive means no clear call, values can overlap the other calls; inactive means mostly below about 53%.

Target: Voltage-dependent N-type calcium channel subunit alpha-1B (Homo sapiens) (UniProt Q00975)
Sequence (Q00975 whole entry, looked up): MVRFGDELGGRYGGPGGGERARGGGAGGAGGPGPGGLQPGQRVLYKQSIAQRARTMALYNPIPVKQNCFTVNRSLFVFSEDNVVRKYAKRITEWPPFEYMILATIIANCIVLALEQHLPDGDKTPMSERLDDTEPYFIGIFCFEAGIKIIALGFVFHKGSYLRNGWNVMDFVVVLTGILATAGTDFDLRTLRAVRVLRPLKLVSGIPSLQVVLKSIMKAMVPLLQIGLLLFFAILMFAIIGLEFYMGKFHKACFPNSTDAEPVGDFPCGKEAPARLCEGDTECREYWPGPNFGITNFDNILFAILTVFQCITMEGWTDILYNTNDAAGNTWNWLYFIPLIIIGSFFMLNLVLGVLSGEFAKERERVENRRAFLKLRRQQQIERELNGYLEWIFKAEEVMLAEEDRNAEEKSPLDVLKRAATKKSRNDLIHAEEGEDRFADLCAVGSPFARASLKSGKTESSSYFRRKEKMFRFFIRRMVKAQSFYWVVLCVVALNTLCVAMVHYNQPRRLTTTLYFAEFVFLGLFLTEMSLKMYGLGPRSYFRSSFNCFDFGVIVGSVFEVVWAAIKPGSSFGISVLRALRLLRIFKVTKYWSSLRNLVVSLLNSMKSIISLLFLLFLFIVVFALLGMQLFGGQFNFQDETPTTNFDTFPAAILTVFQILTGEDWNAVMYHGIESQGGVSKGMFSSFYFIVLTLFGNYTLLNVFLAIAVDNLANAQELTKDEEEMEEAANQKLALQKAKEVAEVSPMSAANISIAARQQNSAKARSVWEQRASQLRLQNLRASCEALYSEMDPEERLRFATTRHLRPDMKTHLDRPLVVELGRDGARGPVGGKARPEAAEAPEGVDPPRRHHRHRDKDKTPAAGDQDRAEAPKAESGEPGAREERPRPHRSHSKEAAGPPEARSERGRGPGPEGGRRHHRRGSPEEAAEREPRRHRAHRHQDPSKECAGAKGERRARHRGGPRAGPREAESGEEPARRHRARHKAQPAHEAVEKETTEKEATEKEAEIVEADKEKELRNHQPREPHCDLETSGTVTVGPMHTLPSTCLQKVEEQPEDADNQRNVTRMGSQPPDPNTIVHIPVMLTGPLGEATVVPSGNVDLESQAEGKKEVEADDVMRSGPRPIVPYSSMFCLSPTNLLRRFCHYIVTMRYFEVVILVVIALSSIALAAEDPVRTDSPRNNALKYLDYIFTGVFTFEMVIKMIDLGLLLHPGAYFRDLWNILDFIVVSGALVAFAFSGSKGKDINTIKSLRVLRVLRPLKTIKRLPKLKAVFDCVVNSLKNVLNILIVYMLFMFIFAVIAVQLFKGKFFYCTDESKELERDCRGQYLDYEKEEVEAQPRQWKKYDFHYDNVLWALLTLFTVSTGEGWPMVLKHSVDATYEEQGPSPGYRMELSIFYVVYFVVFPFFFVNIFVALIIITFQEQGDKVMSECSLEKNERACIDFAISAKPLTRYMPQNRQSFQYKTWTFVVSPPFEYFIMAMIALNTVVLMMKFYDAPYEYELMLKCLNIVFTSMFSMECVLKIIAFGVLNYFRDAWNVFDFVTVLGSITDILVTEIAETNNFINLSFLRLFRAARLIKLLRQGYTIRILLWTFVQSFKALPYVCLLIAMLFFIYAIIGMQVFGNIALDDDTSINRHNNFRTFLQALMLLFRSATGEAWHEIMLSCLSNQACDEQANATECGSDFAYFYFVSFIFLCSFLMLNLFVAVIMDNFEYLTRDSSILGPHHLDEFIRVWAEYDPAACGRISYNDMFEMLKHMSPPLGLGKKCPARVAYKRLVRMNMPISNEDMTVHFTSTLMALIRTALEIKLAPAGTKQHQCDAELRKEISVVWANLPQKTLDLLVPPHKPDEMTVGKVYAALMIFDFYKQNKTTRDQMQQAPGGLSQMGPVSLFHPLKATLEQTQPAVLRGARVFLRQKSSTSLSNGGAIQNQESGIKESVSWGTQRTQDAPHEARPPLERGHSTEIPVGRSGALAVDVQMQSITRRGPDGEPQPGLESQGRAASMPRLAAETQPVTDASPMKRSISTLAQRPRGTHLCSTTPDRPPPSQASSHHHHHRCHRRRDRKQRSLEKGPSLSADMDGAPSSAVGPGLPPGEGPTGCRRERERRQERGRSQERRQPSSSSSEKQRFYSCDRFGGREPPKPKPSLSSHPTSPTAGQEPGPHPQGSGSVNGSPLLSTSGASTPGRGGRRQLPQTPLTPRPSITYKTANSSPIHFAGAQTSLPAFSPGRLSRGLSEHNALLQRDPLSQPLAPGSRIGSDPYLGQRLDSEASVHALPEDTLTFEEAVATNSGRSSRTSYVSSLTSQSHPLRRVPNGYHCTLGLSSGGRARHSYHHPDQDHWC
Test: inhibitors of Mint1-CaV2.2 protein interaction, biochemical, HTRF (AID 2073)
Details: at 20 µM, stronger effect = higher value
[1] = measured here: average of repeat tests

Compound | inhibition | inhibition [1]
COc1ccc(N2C(=O)N(Cc3ccc(C)cc3)c3ccccc3S2(=O)=O)cc1 | 5.3% (inactive) | –
COc1ccccc1NC(=O)c1c(NC(=O)CCC(=O)O)sc2c1CCCCC2 | 25% (inactive) | –
Cc1ccc(C(=S)NCS(=O)(=O)c2ccc(C)cc2)cc1 | 28% (inactive) | –
Cc1ccc(C(=O)N/C(=C\c2ccc(-c3cccc([N+](=O)[O-])c3)o2)C(=O)NCCCN2CCOCC2)cc1 | -1.4% (inactive) | –
O=C(OCc1cc(=O)n2c(n1)sc1ccccc12)c1cccc(O)c1 | 19.1% (inactive) | –
COc1cc(/C=N/n2cnnc2)ccc1OC(=O)c1ccco1 | 1.6% (inactive) | –
O=C(Nc1nc(-c2ccco2)c(-c2ccco2)s1)C1CCC1 | 58.1% (inactive) | 1.4%
COc1cc2c(cc1NC(=S)NC(=O)/C=C/c1ccc(OC)c(OC)c1)oc1ccccc12 | 14.5% (inactive) | –
CCOC(=O)C1=C(Cc2ccc(OC)cc2)C(=O)c2ccccc2C1=O | 61.9% (active) | –
O=C(Nc1cccc(Cl)c1)Nc1nnc(-c2ccncc2)s1 | 56.2% (active) | –
O=C1C(Cc2ccccc2)NC(=S)N1Cc1ccccc1 (stereo unspecified) | -4.6% (inactive) | –
CCOC(=O)c1c(-c2ccccc2)oc2ccc(OC(C)=O)cc12 | 7.9% (inactive) | –
CCOc1ccc(/C=c2\sc3nc(-c4ccco4)nn3c2=O)cc1OCC | 31.7% (inactive) | –
O=C(O)/C=C/C(=O)NCc1csc2ccccc12 | -5% (inactive) | –
CC(=O)c1ccc(NC(=O)c2cc3nc4c(c(C(F)(F)F)n3n2)CCCC4)cc1 | 33.2% (inactive) | –
COc1ccc(CCNC(=O)C2CC(c3cc(C(F)(F)F)cc(C(F)(F)F)c3)=NO2)cc1 (stereo unspecified) | 0.2% (inactive) | –
Cc1ccc(-c2nc3ccccc3o2)cc1NC(=O)c1ccc2c(c1)OCO2 | -1.5% (inactive) | –
COc1ccc(C(=O)/C=C/C(=O)N(CC(=O)NC2CCCCC2)Cc2ccc(F)cc2)c(O)c1 | 37.7% (inactive) | –
C=CCN1C(=O)N/C(=C/c2ccc(N3CCOCC3)o2)C1=O | 55.4% (inactive) | 7.9%
COc1cc(C2CC(=O)N3CN(c4ccccc4C)CSC3=C2C#N)cc(OC)c1OC (stereo unspecified) | 90.6% (inactive) | 32.6%
COc1ccc2c(n1)Sc1nc3ccccc3nc1N2 | 78.9% (active) | –
CCn1cc(CN2CCCC(C(=O)c3ccc(-c4ccccc4)c(F)c3)C2)cn1 (stereo unspecified) | 6.5% (inactive) | –
C=CCN1C(=O)c2cccc3c(N4CCCCC4)ccc(c23)C1=O | 53.2% (active) | –
N=C1C(c2nc3ccccc3[nH]2)=C(O)CN1NC(=O)c1c[nH]c2ccccc12 | 2.4% (inactive) | –
CS(=O)(=O)NCCSCc1c(Cl)cccc1Cl | 28.1% (inactive) | –
Oc1ccc(Br)cc1C=Nc1ccc2c3c(cccc13)CC2 | 53.5% (active) | –
CNC(=O)/C(C#N)=C/c1ccc(-c2ccc(OC)cc2[N+](=O)[O-])o1 | 11.4% (inactive) | –
CCOC(=O)CSc1nnc(-c2cccnc2)n1C | 0.8% (inactive) | –
